Several values for one entry are separate records, joined by “and”; a condition that tells them apart may be missing. Identical values can stand only once. Inconclusive results are not listed. Activity calls are given as the source filed them. Unless noted, the call rests on the fitted dose curve; in most records, active means well fitted curve in the direction sought with a large enough effect in the repeat runs; inconclusive means weak or mixed curves; inactive means no such curve, though single readings can be large; an effect the other way counts as inactive or inconclusive.
Assays:
[1] = qHTS assay for small molecule agonists of the p53 signaling pathway (AID 651631; calls by dose curve; further: nearly all actives have a fitted effect of over 15% in size)
Method in brief: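 HCT-116 p53RE-bla reporter line, 16 h compound treatment at 37 °C, then fluorescence after 2 h with B/G FRET substrate.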

[2] = qHTS assay for small molecules that induce genotoxicity in human embryonic kidney cells expressing luciferase-tagged ATAD5 (AID 651632); further: nearly all actives have a fitted effect of over 15% in size
Method in brief: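 Increased luciferase signal from ATAD5-tagged reporter cells indicates DNA-damage-driven ATAD5 induction. HEK293T cells are treated for 16 hr at 37C before detection with Amplite.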

[3] = qHTS assay for small molecule agonists of the p53 signaling pathway - cell viability (AID 651633; calls by dose curve;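 further: p53RE-bla HCT reporter cells with a stable beta-lactamase p53 reporter; nearly all actives have a fitted effect of over 30% in size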)
Method in brief: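 Viability counter-read: CellTiter-Glo luminescence (30 min, room temperature) in the same p53RE-bla plates. These plates had been exposed to compounds for 16 h at 37 C.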

[4] = qHTS assay for small molecules that induce genotoxicity in human embryonic kidney cells expressing luciferase-tagged ATAD5 - cell viability (AID 651634; calls by dose curve; further: nearly all actives have a fitted effect of over 25% in size)
Method in brief: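 Cytotoxicity counterscreen in HEK293T cells bearing an ATAD5-luciferase reporter: live-cell protease activity measured by CellTiter-Fluor fluorescence after 15.5 hr compound exposure.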

[5] = qHTS assay for small molecule disruptors of the mitochondrial membrane potential - cell viability (AID 720634; calls by dose curve;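 further: human HepG2 liver cancer cells; nearly all actives have a fitted effect of over 20% in size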)
Method in brief: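 After overnight attachment at 37 C, HepG2 cells received compound or DMSO vehicle for 1 hr. Viability is then taken from ATP-driven luminescence following a 30 min room-temperature CellTiter-Glo step.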

[6] = qHTS assay for small molecule disruptors of the mitochondrial membrane potential (AID 720635)
Method in brief: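 Mitochondrial membrane potential tracked with Mito-MPS dye, red aggregates (ex 540/em 590 nm) against green monomers (ex 490/em 535 nm). Compound treatment 1 hr at 37C, dye 30 min in HepG2.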

[7] = qHTS assay to test for compound auto fluorescence at 590 nm (red) in HepG2 cells (AID 720674)
Method in brief: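 1 hr compound incubation on HepG2 cells, 37 C, 5% CO2; plate read ex 540 nm / em 590 nm; intensities reported as Rose Bengal sodium equivalents.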

[8] = qHTS assay to test for compound auto fluorescence at 590 nm (red) in HEK293 cells (AID 720679)
Method in brief: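 Red channel, Ex/Em 540/590nm; signal expressed as equivalency to Rose Bengal sodium. HEK293, 2,000 cells/well, 10% dialyzed FBS; 23 nL compound pinned after 4-5 hr attachment; overnight 37C/5% CO2 before reading.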

[9] = qHTS assay to test for compound auto fluorescence at 460 nm (blue) in HEK293 cell free culture (AID 720681)
Method in brief: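 Blue fluorescence (Ex 405/Em 460 nm, triamterene-equivalent) was read immediately after pin transfer of compound or DMSO into medium (DMEM, 10% FBS) without cells.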

[10] = qHTS assay to test for compound auto fluorescence at 535 nm (green) in HEK293 cell free culture (AID 720682)
Method in brief: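 Steps: dispense DMEM/10% FBS into empty wells; pin in compound or DMSO; measure fluorescence at 485/535 nm. Values are fluorescein equivalents.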

[11] = qHTS assay to test for compound auto fluorescence at 590 nm (red) in HEK293 cell free culture (AID 720683)
Method in brief: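 Red-channel autofluorescence of compounds in culture medium (DMEM, 10% FBS), no cells, measured at 540/590 nm. Rose Bengal sodium is the reference fluorophore for equivalence.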

[12] = qHTS assay to test for compound auto fluorescence at 460 nm (blue) in HepG2 cell free culture (AID 720685)
Method in brief: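 Compound (23 nL) or DMSO pinned into cell-free MEM with 10% FBS; blue fluorescence read at 405/460 nm excitation/emission, expressed as auto-fluorescence equivalency to triamterene.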

[13] = qHTS assay to test for compound auto fluorescence at 535 nm (green) in HepG2 cell free culture (AID 720686)
[14] = qHTS assay to test for compound auto fluorescence at 460 nm (blue) in HepG2 cells (AID 720687)
Method in brief: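 Blue-channel autofluorescence (Ex/Em 405/460 nm, triamterene-equivalent) was measured after 1 hr compound exposure at 37 C, 5% CO2. Cells were HepG2, plated overnight at 37 C in MEM plus 10% FBS.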

[15] = target: Glucocorticoid receptor (Homo sapiens) (UniProt P04150); assay: qHTS assay to identify small molecule agonists of the glucocorticoid receptor (GR) signaling pathway (AID 720691; active means well fitted activation curve with a large enough effect in the signal ratio in the repeat runs, not every such curve was filed as active; the % refers to the signal ratio)
Chain of Glucocorticoid receptor (Homo sapiens) (P04150 whole entry, looked up): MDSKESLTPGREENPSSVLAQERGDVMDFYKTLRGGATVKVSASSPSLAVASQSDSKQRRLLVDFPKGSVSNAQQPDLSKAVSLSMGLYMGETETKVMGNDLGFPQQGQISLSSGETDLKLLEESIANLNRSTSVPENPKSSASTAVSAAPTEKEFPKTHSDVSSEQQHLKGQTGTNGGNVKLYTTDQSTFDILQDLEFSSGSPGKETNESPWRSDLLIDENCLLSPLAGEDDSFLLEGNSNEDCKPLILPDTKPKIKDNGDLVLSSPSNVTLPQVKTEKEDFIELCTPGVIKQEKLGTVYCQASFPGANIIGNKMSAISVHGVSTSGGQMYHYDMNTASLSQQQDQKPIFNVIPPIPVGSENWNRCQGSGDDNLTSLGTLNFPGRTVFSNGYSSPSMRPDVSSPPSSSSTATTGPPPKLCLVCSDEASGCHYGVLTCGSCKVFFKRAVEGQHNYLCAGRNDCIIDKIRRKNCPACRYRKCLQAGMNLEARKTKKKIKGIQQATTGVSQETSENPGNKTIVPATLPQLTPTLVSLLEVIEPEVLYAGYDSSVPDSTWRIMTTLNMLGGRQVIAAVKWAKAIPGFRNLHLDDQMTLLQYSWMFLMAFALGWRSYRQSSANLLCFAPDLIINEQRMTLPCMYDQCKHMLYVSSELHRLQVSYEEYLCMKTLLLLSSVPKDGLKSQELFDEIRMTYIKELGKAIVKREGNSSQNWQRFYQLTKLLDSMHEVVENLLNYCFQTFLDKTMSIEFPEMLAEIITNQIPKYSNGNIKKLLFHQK
Method in brief: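 Agonist mode in a HeLa line carrying a GRE-controlled beta-lactamase reporter. Compounds act for 18 h at 37 C before a 2 h room-temperature FRET substrate step and fluorescence reading.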

[16] = target: Glucocorticoid receptor (Homo sapiens) (UniProt P04150); assay: qHTS assay to identify small molecule antagonists of the glucocorticoid receptor (GR) signaling pathway (AID 720692; active means well fitted inhibition curve with a large enough effect in the signal ratio in the repeat runs, not every such curve was filed as active; the % refers to the signal ratio)
Method in brief: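 Cells plated, rested 4 h at 37 C/5% CO2; compounds in DMSO pin-transferred; dexamethasone added to 5 nM final; 18 h at 37 C; B/G FRET substrate added, 2 h room temperature; fluorescence measured.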

[17] = qHTS assay to identify small molecule antagonists of the glucocorticoid receptor (GR) signaling pathway - cell viability counter screen (AID 720693); further: nearly all actives have a fitted effect of over 55% in size
[18] = qHTS assay for identifying genotoxic compounds that show differential cytotoxicity against isogenic chicken DT40 cell lines with known DNA damage response pathways - wild type cell line (AID 743012); further: nearly all actives have a fitted effect of over 60% in size
Method in brief: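 Cells (DT40 wild type, 300/well) are treated with DMSO-dissolved compounds after a ~0.5 h pre-incubation and kept 40 h at 37 C/5% CO2. Viability is then measured by CellTiter-Glo luminescence following 30 min at room temperature.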

[19] = qHTS assay for identifying genotoxic compounds that show differential cytotoxicity against isogenic chicken DT40 cell lines with known DNA damage response pathways - Rev3 mutant cell line (AID 743014); further: nearly all actives have a fitted effect of over 55% in size
[20] = qHTS assay for identifying genotoxic compounds that show differential cytotoxicity against isogenic chicken DT40 cell lines with known DNA damage response pathways - Rad54/Ku70 mutant cell line (AID 743015); further: nearly all actives have a fitted effect of over 60% in size
[21] = qHTS assay to identify small molecule antagonists of the androgen receptor (AR) signaling pathway - cell viability counter screen (AID 743033; further: nearly all actives have a fitted effect of over 45% in size)
[22] = qHTS assay to identify small molecule antagonists of the androgen receptor (AR) signaling pathway using the MDA cell line - cell viability counter screen (AID 743041; further: nearly all actives have a fitted effect of over 45% in size)
Method in brief: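 R1881-driven MDA-kb2 AR-luc cells, 3,000/well, were dosed with library compounds for 16 h; cell health came from CellTiter-Fluor fluorescence in the reporter wells.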

[23] = qHTS assay to identify small molecule antagonists of the thyroid receptor (TR) signaling pathway - cell viability counter screen (AID 743064); further: nearly all actives have a fitted effect of over 50% in size
Method in brief: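 Plate GH3.TRE-Luc cells; incubate 4 h at 37 °C; add compound, then T3 to 1 nM final; incubate 23.5 h; add CellTiter-Fluor; incubate 30 min at 37 °C, 5% CO2; read fluorescence.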

[24] = qHTS assay to identify small molecule antagonists of the thyroid receptor (TR) signaling pathway (AID 743065); further: nearly all actives have a fitted effect of over 55% in size
Method in brief: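 Antagonism measured as loss of luciferase signal in GH3 cells stably carrying a TRE-luciferase reporter, co-treated with compound and T3 (1 nM final) for 23.5 h at 37 C. Viability was read in the same well by CellTiter-Fluor.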

[25] = test system: thyroid hormone receptor (rat, GH3 cells); assay: qHTS assay to identify small molecule agonists of the thyroid receptor (TR) signaling pathway (AID 743066; calls by dose curve)
[26] = qHTS assay to identify small molecule antagonists of the estrogen receptor alpha (ER-alpha) signaling pathway - cell viability counter screen (AID 743074; calls by dose curve;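 further: HEK293 cells carrying ER-alpha-UAS-bla reporter stimulated with 17beta-estradiol; nearly all actives have a fitted effect of over 45% in size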)
[27] = qHTS assay to identify small molecule antagonists of the estrogen receptor alpha (ER-alpha) signaling pathway using the BG1 cell line - cell viability counter screen (AID 743081);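 further: compound given together with 17beta-estradiol as the ER stimulus; nearly all actives have a fitted effect of over 45% in size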
[28] = qHTS assay to identify small molecule that activate the aryl hydrocarbon receptor (AhR) signaling pathway - cell viability counter screen (AID 743086)
Method in brief: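 Cytotoxicity counter screen: CellTiter-Fluor signal (30 min, 37 C) in 4000 HepG2 cells/well carrying the DRE-luciferase reporter, following 24 h compound exposure at 37 C.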

[29] = qHTS assay to identify small molecule antagonists of the estrogen related receptor (ERR) signaling pathway from Tox21 library - cell viability counter screen (AID 1224834); further: nearly all actives have a fitted effect of over 30% in size
Method in brief: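 Cytotoxicity of test substances is gauged in the same ERR cells used for the antagonist screen, after 17.5 h of compound treatment at 37 C, by CellTiter-Fluor fluorescence measured after 30 min.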

[30] = qHTS assay to identify small molecule antagonists of the estrogen related receptor signaling pathway with the pleiotropic PPARgamma coactivator (PGC) from Tox21 10K library - cell viability counter screen (AID 1224840; active means well fitted cell-killing curve with a large enough effect in the repeat runs, not every such curve was filed as active; further: nearly all actives have a fitted effect of over 40% in size)
Method in brief: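 Step one, plate 2,000 PGC/ERR cells per well; step two, incubate 6 h at 37 C/5% CO2; step three, pin-transfer compounds; step four, incubate 17.5 h; step five, add CellTiter-Fluor and read fluorescence after 30 min.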

[31] = qHTS assay to identify small molecule antagonists of the estrogen related receptor signaling pathway with the pleiotropic PPARgamma coactivator (PGC) from Tox21 10K library (AID 1224841; call rule not given here; further: actives are mostly falling curves and most rising ones were filed inactive; nearly all actives have a fitted effect of over 50% in size)
Method in brief: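 Antagonism in this quantitative HTS is taken from loss of luciferase signal in PGC/ERR cells. Cells (2,000/well) are treated with compounds in DMSO after a 6 h settling period and read by One-Glo luminescence after 18 h.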

[32] = qHTS assay to identify small molecule agonists of the estrogen related receptor signaling pathway with the pleiotropic PPARgamma coactivator (PGC) from Tox21 10K library (AID 1224842); further: nearly all actives have a fitted effect of over 15% in size
Method in brief: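 Luminescence from One-Glo (30 min, room temperature) measured after PGC/ERR cells had 18 h at 37 C with pinned compound (23 nL in DMSO). Cells had been seeded at 2,000 per well and pre-incubated 6 h.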

[33] = qHTS assay to identify small molecule agonists of the estrogen related receptor (ERR) signaling pathway from Tox21 library (AID 1224849; calls by dose curve; further: nearly all actives have a fitted effect of over 15% in size); details: ERR reporter cell line, ONE-Glo luciferase, 18 h
Method in brief: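 Agonist signal is luciferase luminescence from an ERR reporter cell line treated 18 h at 37 C with DMSO-dissolved compounds, read 30 min after ONE-Glo addition at room temperature.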

[34] = qHTS assay to identify small molecule antagonists of the estrogen receptor alpha (ER-alpha) signaling pathway using the BG1 cell line in the presence of 0.1 nM 17-beta-estradiol - cell viability counter screen (AID 1259241); further: nearly all actives have a fitted effect of over 40% in size
Method in brief: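 The cell line endogenously expresses full-length ER-alpha and carries four EREs driving luciferase. Cells are cultured 5 days hormone-free, treated 22 hr with compounds and 0.1 nM estradiol, then viability is read by fluorescence.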

[35] = qHTS assay to identify small molecule antagonists of the androgen receptor (AR) signaling pathway using the MDA cell line in the presence of 0.5 nM R1881 - cell viability counter screen (AID 1259242); further: nearly all actives have a fitted effect of over 45% in size
Method in brief: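 Cytotoxicity toward MDA-kb2 cells is measured by CellTiter-Fluor live-cell protease fluorescence after 16 hr compound exposure at 37C in the presence of 0.5 nM R1881 stimulator.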

[36] = target: Nuclear receptor subfamily 1 group I member 2 (Homo sapiens) (UniProt O75469); assay: Human pregnane X receptor (PXR) small molecule agonists, qHTS assay (AID 1346982); further: nearly all actives have a fitted effect of over 35% in size
Chain of Nuclear receptor subfamily 1 group I member 2 (Homo sapiens) (O75469 whole entry, looked up): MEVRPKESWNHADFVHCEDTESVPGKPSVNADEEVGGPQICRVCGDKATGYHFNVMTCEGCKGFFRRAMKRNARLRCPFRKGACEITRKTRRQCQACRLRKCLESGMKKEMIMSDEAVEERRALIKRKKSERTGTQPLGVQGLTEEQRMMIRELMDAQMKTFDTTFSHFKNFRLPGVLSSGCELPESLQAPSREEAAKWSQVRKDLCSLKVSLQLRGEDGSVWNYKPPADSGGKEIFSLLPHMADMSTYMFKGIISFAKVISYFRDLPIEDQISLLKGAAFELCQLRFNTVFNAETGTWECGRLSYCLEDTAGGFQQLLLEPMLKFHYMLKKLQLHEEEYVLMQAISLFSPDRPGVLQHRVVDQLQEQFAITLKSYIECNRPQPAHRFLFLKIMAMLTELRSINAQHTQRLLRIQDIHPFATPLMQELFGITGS
Method in brief: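 Agonist mode qHTS: PXR-Luc HepG2 cells plated 5 hr before DMSO-dissolved compounds were pinned in, cultured 24 hr at 37 C, 5% CO2; ONE-Glo luminescence readout.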

[37] = target: Acetylcholinesterase (Homo sapiens) (UniProt P22303); assay: Acetylcholinesterase (AChE) small molecule antagonists: colormetric cell-based qHTS assay (AID 1347395; calls by dose curve; further: nearly all actives have a fitted effect of over 30% in size)
Chain of Acetylcholinesterase (Homo sapiens) (P22303 whole entry, looked up): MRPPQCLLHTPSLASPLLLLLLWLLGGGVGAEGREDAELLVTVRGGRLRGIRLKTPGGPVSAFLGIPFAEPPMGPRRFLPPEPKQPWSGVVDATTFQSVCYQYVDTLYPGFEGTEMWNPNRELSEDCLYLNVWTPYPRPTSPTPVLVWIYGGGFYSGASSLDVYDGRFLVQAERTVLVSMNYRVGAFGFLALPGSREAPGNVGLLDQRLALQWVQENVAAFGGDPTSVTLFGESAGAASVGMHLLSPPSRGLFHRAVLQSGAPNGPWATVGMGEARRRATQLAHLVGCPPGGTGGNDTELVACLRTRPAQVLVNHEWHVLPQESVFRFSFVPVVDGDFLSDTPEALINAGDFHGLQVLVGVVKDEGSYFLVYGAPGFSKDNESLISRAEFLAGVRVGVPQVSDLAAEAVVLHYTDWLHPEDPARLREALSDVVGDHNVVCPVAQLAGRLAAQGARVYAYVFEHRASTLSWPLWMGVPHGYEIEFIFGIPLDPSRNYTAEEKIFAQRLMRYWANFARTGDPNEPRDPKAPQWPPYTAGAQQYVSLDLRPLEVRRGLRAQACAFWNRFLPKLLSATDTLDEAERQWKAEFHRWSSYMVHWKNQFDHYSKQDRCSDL
Method in brief: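 Endogenous AChE of human neuroblastoma SH-SY5Y cells was measured with an Ellman-type DTNB/acetylthiocholine mix. Compound pretreatment lasted 30 min at 37 C; substrate reaction ran 90 min at 37 C.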

[38] = target: Acetylcholinesterase (Homo sapiens) (UniProt P22303); assay: Acetylcholinesterase (AChE) small molecule antagonists: enzyme-based qHTS assay (AID 1347397; calls by dose curve; further: nearly all actives have a fitted effect of over 55% in size); details: Potency: AChE enzyme activity inhibition; outcome: AChE enzyme activity inhibition
Method in brief: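 Absorbance-based detection of thiocholine with DTNB served as the read-out. Recombinant human AChE was exposed to compound for 30 min at RT before a 10 min RT incubation with acetylthiocholine.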

[39] = target: Acetylcholinesterase (Homo sapiens) (UniProt P22303); assay: Acetylcholinesterase (AChE) small molecule antagonists: fluorescence cell-based qHTS assay (AID 1347398; calls by dose curve; further: nearly all actives have a fitted effect of over 50% in size); details: Potency: AChE activity; outcome: AChE activity
Method in brief: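 Fluorimetric cell-based assay: intact SH-SY5Y cells, 30 min compound preincubation at 37 C, acetylthiocholine substrate with thiol probe Thiolite Green, 40 min RT development, fluorescence 490/520 nm.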

[40] = target: Acetylcholinesterase (Homo sapiens) (UniProt P22303); assay: Acetylcholinesterase (AChE) small molecule antagonists: enzyme-based qHTS assay with human liver microsomes (AID 1347399; calls by dose curve; further: nearly all actives have a fitted effect of over 60% in size); details: Potency: qHTS inhibition; outcome: qHTS inhibition
Method in brief: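 Recombinant human AChE (50 mU/mL in the enzyme mix) and human liver microsomes (0.25 mg/mL final) were preincubated with compound and NADPH (0.25 mg/mL final) for 30 min at 37 C. Acetylthiocholine/DTNB was then added; thiocholine was read colorimetrically after 10 min at room temperature.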
On the % scale 0 is the no-effect control and ±100 the full control effect.

O=C(O)/C=C\C(=O)O
inactive: Potency [1] | Potency [2] | Potency [3] | Potency [4] | Potency [5] | Potency [6] | outcome [7] | outcome [8] | Potency [9] | Potency [10] | outcome [11] | Potency [12] | Potency [13] | Potency [14] | Potency [15] | Potency [16] | Potency [17] | Potency [18] | Potency [19] | Potency [20] | Potency [21] | Potency [22] | Potency [23] | Potency [24] | Potency [25] | Potency [26] | Potency [27] | Potency [28] | Potency [29] | Potency [30] | Potency [31] | Potency [32] | activity change, positive = activation ([33]; at 42.5 µM (top of the series)) 6.09% | activity change, positive = activation ([33]; at 92.4 µM (top of the series)) 3.24% and 1.53% | Potency [34] | Potency [35] | Potency [36] | Potency [37] | Potency [38] | Potency [39] | Potency [40]

— PubChem BioAssay (Tox21)
